Hits are enriched below; roughly 28% of the tested compounds scored in any of these assays.
CYP2C19 inhib – blockers of cytochrome P450 2C19 activity – biochemical, luminescence, ADME assay, primary screen; inhibition, % at 5 µM; P33261; 21% of 96,000 active; CYP2C19 Supersomes, luciferin-H EGE luminescence, 30 min; AID 778, 2007;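 active means CYP2C19 inhibition above a set limit at 5 µM in the primary screen, cut at about 50% in these data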;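 further: plate controls were negative control wells for no effect and 2.5 mM tranylcypromine positive control for full effect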
CYP2C9 activ – human CYP2C9 activators, primary screen, biochemical, luminescence; recombinant CYP2C9, luciferin-H conversion; hits give high values; factor 1 = untreated enzyme, 0 = blocked; activation factor at 5 µM; 1.4% of 96,000 active; Cytochrome P450 2C9 (Homo sapiens), P11712;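 active means activation factor of 2 or more for CYP2C9 at a 5 µM dose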;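 further: 0 = sulfaphenazole-blocked wells and 1 = vehicle-only wells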
Target sequence (P11712 whole entry, looked up): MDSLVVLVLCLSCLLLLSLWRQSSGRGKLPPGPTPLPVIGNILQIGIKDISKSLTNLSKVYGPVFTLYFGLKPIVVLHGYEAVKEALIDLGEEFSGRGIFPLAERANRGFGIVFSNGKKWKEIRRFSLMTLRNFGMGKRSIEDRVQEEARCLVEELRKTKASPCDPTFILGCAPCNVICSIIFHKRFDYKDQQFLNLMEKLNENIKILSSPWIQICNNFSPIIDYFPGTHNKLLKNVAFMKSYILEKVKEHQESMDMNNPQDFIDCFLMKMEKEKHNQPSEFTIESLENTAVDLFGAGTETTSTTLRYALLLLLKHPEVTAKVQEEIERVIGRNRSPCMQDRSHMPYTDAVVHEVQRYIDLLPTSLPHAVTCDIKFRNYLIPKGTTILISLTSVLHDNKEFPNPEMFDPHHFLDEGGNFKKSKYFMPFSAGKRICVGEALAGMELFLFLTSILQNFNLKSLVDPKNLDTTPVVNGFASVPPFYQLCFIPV
CYP2C19 act – human CYP2C19 activators, primary screen, biochemical, luminescence; 96,000 tested, under 10 active; recombinant CYP2C19, luciferin-H EGE luminescence; hits give high values; 0 = fully inhibited enzyme, 1 = untreated enzyme; Cytochrome P450 2C19 (Homo sapiens), P33261; AID 1025, 2008; activation factor at 5 µM;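 active means activation factor of at least 2 at 5 µM in the primary screen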;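 further: 0 = wells with 2.5 mM tranylcypromine and 1 = vehicle-only wells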
CYP2C9 inh – blockers of cytochrome P450 2C9 activity – biochemical, luminescence, ADME assay, primary screen | P11712 | CYP2C9 Supersomes, luciferin-H conversion | inhibition, % at 5 µM | 20% of 96,000 active | AID 777, 2007;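 active means blocking of liver enzyme CYP2C9 beyond about 50% at 5 µM, limit read from the data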
PTK2B oligo ant – antagonists of Pyk2 self-association, primary screen, Q293 cells, FERM NanoBiT luminescence, HTS | hits give low values | z-score (the deposit names both 25 µM and 10 µM) | 0.83% of 99,000 active;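 active means Z-score of -3 or lower, scaled per plate to the spread of control and sample wells; inactive means z-score above -3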;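 further: negative z-score means lost luminescence so less FERM oligomerization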
Active calls of the source: *; / = not tested or not shown.

SMILES	CYP2C19 inhib	CYP2C9 activ	CYP2C19 act	CYP2C9 inh	PTK2B oligo ant
O=C(NC1CCCC1)c1ccc2nc(-c3ccco3)c(-c3ccco3)nc2c1	22	0.4	0.8	59*	-0.15
CSc1cccc(NC(=O)CN(c2cccc(C)c2)S(C)(=O)=O)c1	72*	0.4	0.3	62*	-1.9
Cc1ccc(C)c(OC(=O)c2ccncc2)c1	/	/	/	/	0.46
O=C(Nc1nc2ccc(S(=O)(=O)N3CCCC3)cc2s1)C1CCCCC1	4	0.4	1	64*	-1.5
CCOC(=O)c1cccc(NC(=O)CNC(=O)C2CCCCC2)c1	30	0.6	0.7	40	0.22
O=c1cc(-c2ccccc2)[nH]c2nc3ccccc3n12	61*	0.2	0.4	76*	-2.2
COc1ccc(N/N=C(\C=N\O)C(=O)c2ccc(OC)cc2)cc1	75*	0.1	0.3	88*	-1.3
CC1Cc2ccccc2N1C(=O)CN1C(=O)C(=O)N(Cc2ccccc2)C1=O (stereo not drawn)	22	1	0.8	2	1.7
COc1ccc(CCNC(=O)Cn2cnc3c(cnn3-c3ccccc3Cl)c2=O)cc1OC	14	1	0.9	4	-0.39
O=C(Cc1ccc(Br)cc1)N1CCN(c2ccccc2O)CC1	96*	0.2	0	81*	0.4
C=CCOc1c(Br)cc(CNn2nnnc2N)cc1OC	70*	0.7	0.3	32	0.35
CCNS(=O)(=O)c1cc(Br)ccc1OC	30	1.8	0.7	-76	2.5
CCN(CCCNC(=O)CCNC(=O)Cn1cnc2ccccc2c1=O)c1ccccc1	1	0.6	1	40	0.84
CCN(CC)C(=O)CSc1nnc(-c2ccc(S(=O)(=O)N3CCCC3)cc2)o1	12	0.7	0.9	31	0.58
COc1ccc(C2Oc3ccccc3C3=C2C(c2cccs2)n2ncnc2N3)cc1 (stereo not drawn)	22	0.3	0.8	67*	-3.7*
Cc1cccc(N2C(N)=C(C#N)C(C#N)(C#N)C2c2ccccc2)c1 (stereo not drawn)	20	0.5	0.8	55*	0.84
CCC(NS(=O)(=O)c1ccc(C)cc1)C(=O)N1CCN(c2ccccn2)CC1 (stereo not drawn)	27	0.9	0.7	6	/
Cc1ccc(C(NC(N)=O)c2ccccc2C)cc1 (stereo not drawn)	99*	0.5	0	49	0.82
COc1ccc(Oc2nnnn2-c2ccccc2)cc1	/	/	/	/	-0.87
CCCCOP(=O)(c1ccc(N(C)C)cc1)C(O)c1ccccc1F (stereo not drawn)	34	1	0.7	5	0.61
N#Cc1nc(-c2cccc(Cl)c2)oc1NCc1cccnc1	95*	0.1	0	94*	-2.3
CC(/C=C(\NC(=O)c1ccccc1)C(=O)N=Nc1c(O)[nH]c2ccc(C)cc12)=C\c1ccccc1	16	0.5	0.8	53*	-0.41
CCOC(=O)N(C)OC(=O)Nc1ccc(Cl)c(Cl)c1	17	0.8	0.8	18	-0.04
Cc1nc2nc(-c3ccc(Cl)cc3)[nH]n2c(=O)c1C	-11	1	1.1	0	/
CCN1CCN(CCC(=O)Nc2ccccc2OC)CC1	-8	1.1	1.1	-6	-0.26
SMILES	CYP2C19 inhib	CYP2C9 activ	CYP2C19 act	CYP2C9 inh	PTK2B oligo ant
CCC(CC)C1C(C#N)=C(N)Oc2n[nH]c(C)c21 (stereo not drawn)	82*	0.4	0.2	57*	0.11
CCC1CCCCN1S(=O)(=O)c1ccc(S(=O)(=O)N(Cc2cccs2)C2CC2)cc1 (stereo not drawn)	69*	0.3	0.3	71*	-1.2
CCCCCc1nc2c(C#N)c(-c3ccc(Cl)cc3)ccn2n1	12	0.4	0.9	58*	-0.58
COC(=O)c1ccccc1NC1=C/C(=N\S(=O)(=O)c2cccs2)c2ccccc2C1=O	67*	0.2	0.3	83*	-5*
COc1ccc2cc3cc(C(=O)N4CCN(Cc5ccc6c(c5)OCO6)CC4)oc3nc2c1	20	0.5	0.8	53*	-2.2
N#CC(C(=O)NCCc1ccccc1)c1nc2ccccc2nc1N1CCCCC1 (stereo not drawn)	13	0.7	0.9	30	0.85
O=C(Nc1nc(-c2ccc(S(=O)(=O)N3CCOCC3)cc2)cs1)c1ccccc1	9	0.5	0.9	48	/

Screening data (PubChem BioAssay)
